Assay in all cases: modulators of BK channel variants, profiling panel, selectivity assay, cell-based, U2OS BacMam, thallium flux, beta subunits (AID 1259406);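 note: initial slope of Thallos dye fluorescence rise after thallium is added; log ratio against the mean of 0.3% DMSO vehicle wells on the same plate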
For assay [1], the system named is F380Y. To be noted: at 30 µM.
The test system of assay [2] is F380Y/beta1. Particulars: at 30 µM.
Assay [3] relates to F380Y/beta2Delta. Particulars: at 30 µM.
In assay [4] the test system is F380Y/beta4. To be noted: at 30 µM.
Assay [5] concerns the target Calcium-activated potassium channel subunit alpha-1 (Homo sapiens) + Leucine-rich repeat-containing protein 26 (Homo sapiens) (UniProt Q12791+Q2I0M4). To be noted: F380Y/Slo1WT/gamma1, at 30 µM.
In assay [6] the test system is R275C. To be noted: at 30 µM.
For assay [7], the system named is R275C/beta1. Particulars: at 30 µM.
Assay [8] relates to R275C/beta2Delta. Particulars: at 30 µM.
Assay [9] deals with R275C/beta4. Particulars: at 30 µM.
For assay [10], the system named is R275C/Slo1WT/beta2. Particulars: at 30 µM.

A number with no mark means an inactive call. Activity calls are given as the source filed them.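 Rule for the calls: active = thallium flux through the channel raised or lowered by more than 3 SD from vehicle-only wells, actives on both sides; inactive = the rest.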

Calcium-activated potassium channel subunit alpha-1 (Homo sapiens) + Leucine-rich repeat-containing protein 26 (Homo sapiens), sequence (Q2I0M4 whole entry, looked up, one chain of several): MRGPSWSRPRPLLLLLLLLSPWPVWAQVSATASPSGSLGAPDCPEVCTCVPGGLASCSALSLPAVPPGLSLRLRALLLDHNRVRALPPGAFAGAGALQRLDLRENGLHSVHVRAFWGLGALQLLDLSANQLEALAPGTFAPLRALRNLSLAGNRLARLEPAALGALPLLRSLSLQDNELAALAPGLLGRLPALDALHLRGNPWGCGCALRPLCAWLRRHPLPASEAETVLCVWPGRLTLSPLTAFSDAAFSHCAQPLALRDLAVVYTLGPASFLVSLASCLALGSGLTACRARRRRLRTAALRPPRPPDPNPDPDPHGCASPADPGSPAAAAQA

Turning to `O=S1(=O)CC(N2CCOCC2)c2ccccc21` (stereo not given), the log fold change Tl+ flux is -0.0264 in [1]; -0.00462 in assay [2]; 0.0333 in assay [3]; 0.00745 in [4]; 0.00701 in assay [5]; -0.00299 in assay [6]. Further, the log fold change Tl+ flux in assay [7] was 0.0226; in [8], 0.00722; in assay [9], 0.00198; in [10], -0.0351.

Consider `ONC=Nc1nonc1-c1cccnc1`, for which the log fold change Tl+ flux in [1] was 0.00986; in assay [2], -0.0105; in assay [3] it was -0.0403; in assay [4], 0.000104; in assay [5], -0.0369; in assay [6] it was -0.0128. Further, the log fold change Tl+ flux is 0.016 in assay [7], -0.0342 in [8], -0.00156 in [9] and 0.00719 in assay [10].

Regarding `O=C(CC1SC(=NC2CC3C=CC2C3)NC1=O)Nc1ccccc1Cl` (stereo not given), the log fold change Tl+ flux was 0.0694 in assay [1]; 0.0502 in [2]; 0.0241 in [3]; -0.0131 in [4]; -0.0156 in assay [5]; 0.0384 in [6]. The log fold change Tl+ flux in assay [7] is 0.0688; in [8], 0.032; in [9] it was 0.0398; in assay [10] it was -0.0439.

Turning to `CCOC(=O)c1ccc(N2CCOCC2)c(N=Cc2cc(Cl)cc(Cl)c2O)c1`, the log fold change Tl+ flux in assay [1] is 0.0511; in assay [2], 0.162 (active); in assay [3], 0.0876; in assay [4] it was 0.0975 (active); in assay [5], 0.0345; in assay [6], -0.00571. Besides, the log fold change Tl+ flux is 0.163 (active) in [7], 0.0906 (active) in [8], 0.128 (active) in assay [9] and 0.0153 in [10].

With `O=C(c1ccc(-c2cccs2)s1)c1ccc(F)cc1F`, the log fold change Tl+ flux in assay [1] was -0.00876; in [2], 0.022; in [3], 0.0129; in assay [4], 0.0546; in assay [5] it was 0.0119; in assay [6], -0.00813. Further, the log fold change Tl+ flux in [7] is 0.00849; in [8], 0.0495; in assay [9] it was -0.00599; in [10] it was 0.0293.

Take `CCc1nc2ccccc2nc1N1CCN(S(=O)(=O)c2ccc(Cl)cc2)CC1`: the log fold change Tl+ flux in [1] was -0.00553; in [2], -0.0118; in assay [3] it was -0.00426; in [4], -0.00719; in assay [5], -1.3e-05; in [6], 0.0269. The log fold change Tl+ flux in [7] was 0.0201; in assay [8] it was -0.0214; in [9], 0.00696; in assay [10], -0.0158.

With `N#Cc1cccc(CSc2ncnc(N)n2)c1`, the log fold change Tl+ flux was 0.00879 in [1]; 0.0215 in [2]; 0.00942 in [3]; -0.00378 in assay [4]; 0.019 in assay [5]; 0.0199 in assay [6]. In addition, the log fold change Tl+ flux in [7] is -0.0244; in [8] it was 0.0122; in assay [9], 0.019; in assay [10], 0.00642.

On to `CCOC(=O)C1CCC(C(=O)OCC)N1C(=O)Nc1ccc(Cl)cc1` (stereo not given), for which the log fold change Tl+ flux was 0.046 in [1]; 0.00842 in assay [2]; 0.0313 in assay [3]; -0.0525 in [4]; -0.0039 in [5]; 0.0639 in [6]. The log fold change Tl+ flux in assay [7] is 0.0271; in assay [8] it was 0.0385; in assay [9] it was 0.0217; in assay [10], -0.00903.

Consider `CC1(C)CC(=O)N(c2cc(Cl)cc(Cl)c2)C(=O)C1`, for which the log fold change Tl+ flux was 0.0251 in assay [1]; 0.0345 in [2]; 0.0195 in [3]; -0.021 in assay [4]; -0.00455 in assay [5]; -0.0193 in assay [6]. Besides, the log fold change Tl+ flux in [7] was 0.025; in assay [8], 0.032; in assay [9] it was -0.0103; in assay [10], -0.0488.

For `Cc1cc(Sc2nnc(N=CN(C)C)s2)c2ccccc2n1`, the log fold change Tl+ flux in assay [1] is 0.0126; in assay [2] it was 0.0257; in assay [3], -0.0453; in assay [4], -0.0187; in assay [5], 0.011; in assay [6], 0.0403. For the same compound, the log fold change Tl+ flux was 0.0231 in assay [7], 0.0658 in [8], 0.0604 in assay [9] and 0.0405 in assay [10].

For the compound `Cc1ccc(S(=O)(=O)NC(=O)NCc2csc3ccc(Cl)cc23)cc1`, the log fold change Tl+ flux was 0.252 (active) in assay [1]; 0.65 (active) in assay [2]; 0.241 (active) in assay [3]; 0.366 (active) in assay [4]; 0.14 (active) in assay [5]; 0.0453 in [6]. Also, the log fold change Tl+ flux in assay [7] was 0.48 (active); in assay [8], 0.193 (active); in [9], 0.329 (active); in assay [10] it was 0.116 (active).

As for `COC(=O)C(C#N)=CN(C)C`, the log fold change Tl+ flux in assay [1] is 0.0153; in [2] it was 0.000638; in assay [3], 0.00933; in assay [4] it was 0.0217; in [5] it was -0.0293; in assay [6], 0.0113. The log fold change Tl+ flux is 0.0127 in assay [7], 0.0244 in [8], -0.00979 in [9] and -0.0171 in assay [10].

Turning to `Cn1ncc2ccccc2c1=O`, the log fold change Tl+ flux in assay [1] is 0.0178; in [2], 0.0239; in assay [3] it was 0.0287; in [4], 0.0126; in [5], -0.0763; in assay [6] it was -0.0283. Moreover, the log fold change Tl+ flux in assay [7] was -0.0396; in [8], 0.0689; in assay [9], -0.014; in [10], 0.00701.
